Measured values from PubChem BioAssay AID2284386 (EPA ToxCast).
Calls of active or inactive are those of the source. The calls were made as follows: active = hit-call score of the fitted dose curve at least 0.9, where 1 is the maximum; inactive = score below 0.9.

Target: Peroxisome proliferator-activated receptor gamma (Homo sapiens) (UniProt P37231)
Test: ERF_FR_NR_COA_hPPARG: Eurofins (ERF) Nuclear Receptor (NR) Functional Coactivator Assay for human Peroxisome Proliferator-activated Receptor gamma (PPARg) Agonism, conducted at France lab site
Procedure: ERF_FR_NR_COA_hPPARG is a biochemical, single-readout assay that uses extracted gene-proteins in a cell-free assay. Measurements were taken 2 hours after chemical dosing in a 384-well plate. See PPARgamma Human NHR Functional Agonist Coactivator Assay, Cerep.ERF_FR_NR_COA_hPPARG is an assay component calculated from the ERF_FR_NR_COA_hPPARG assay. It is designed to measure FRET using a type of binding reporter as detected by fluorescence intensity of Rosiglitazone with fluorimetry technology.Data from the assay component ERF_FR_NR_COA_hPPARG was analyzed at the assay endpoint, ERF_FR_NR_COA_hPPARG, in the positive analysis fitting direction relative to DMSO as the negative control and baseline of activity. Using a type of binding reporter, gain-of-signal activity can be used to understand changes in binding as they relate to gene PPARG. To generalize the intended target to other relatable targets, this assay endpoint is annotated to the nuclear receptor intended target family, where the subfamily is non-steroidal.
Test compound and/or vehicle is incubated with the 2 nM receptors and coactivator peptide for 180 minutes at room temperature. Determination of the amount of complex formed is read spectrofluorimetrically (excitation: 337 nm, emission: 520/490 nm). Test compound-induced increase fluorescence by 50 percent or more (>/=50%) relative to 1 uM GW1929 response indicates possible PPARgamma receptor agonist activity. Test compound-induced inhibition of 5 nM GW1929-induced fluorescence response by 50 percent or more (>/=50%) indicates receptor antagonist activity.

Chain of Peroxisome proliferator-activated receptor gamma (Homo sapiens) (P37231 whole entry, looked up): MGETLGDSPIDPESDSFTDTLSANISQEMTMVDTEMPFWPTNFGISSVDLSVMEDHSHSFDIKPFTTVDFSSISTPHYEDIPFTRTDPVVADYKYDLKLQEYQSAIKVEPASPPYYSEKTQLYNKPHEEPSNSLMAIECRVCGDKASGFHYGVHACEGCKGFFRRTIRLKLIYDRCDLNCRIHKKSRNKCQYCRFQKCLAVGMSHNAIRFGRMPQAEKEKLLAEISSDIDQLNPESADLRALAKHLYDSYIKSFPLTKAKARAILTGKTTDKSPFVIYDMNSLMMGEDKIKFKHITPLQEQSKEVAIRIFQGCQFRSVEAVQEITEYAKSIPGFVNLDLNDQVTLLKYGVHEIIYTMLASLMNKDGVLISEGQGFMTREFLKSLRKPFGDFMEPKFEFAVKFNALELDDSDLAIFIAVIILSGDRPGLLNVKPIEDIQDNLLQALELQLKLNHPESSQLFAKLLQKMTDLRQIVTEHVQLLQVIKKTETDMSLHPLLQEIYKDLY

outcome, inactive:
O=C(CC(=O)C(F)(F)C(F)(F)C(F)(F)F)c1cccs1, NC(=O)c1nc(-c2cccc(-c3cc(F)ccc3OCC(F)(F)C(F)(F)F)c2)n[nH]1, O=C(O)CCC(F)(F)C(F)(F)C(F)(F)F
